Results filed as inconclusive are left out. A call without a number means that no potency is given here. The source made the active and inactive calls. Calls follow the shape of the dose curve; as a rule, active = well fitted cell-killing curve with a large enough effect; inconclusive = small, poorly fitted or top-dose-only effect; inactive = flat fitted curve, though single readings scatter. Bridge positions count the residues as written; N and C are the ends. Square brackets hold non-standard residues; d marks the D form. Side chains are listed from the residue outwards. Peptide text beside a SMILES is read from it. * marks the point of attachment. ξ: configuration not given here. Phg(4-OMe) = COc1ccc([C@H](N)C(=O)O)cc1; d(aIle) = CC[C@H](C)[C@@H](N)C(=O)O; d(aThr) = C[C@@H](O)[C@@H](N)C(=O)O; NMeF = CN[C@@H](Cc1ccccc1)C(=O)O; Isobutyryl = CC(C)C(=O)*; ξL = CC(C)CC(N)C(=O)O
Potency is read from the fitted curve at half-maximal effect.

A short description of the experiment: Panc-1005 Cancer Cell Toxicity qHTS against the NCATS CANVASS Library (AID 1347349). Also: nearly all actives have a fitted effect of over 60% in size. The settings on record: Panc-1005 viability, CellTiter-Glo luminescence, 72 h; series mostly up to 38.3 µM. The source says: Natural products and their derivatives continue to be wellsprings of nascent therapeutic potential. However, many laboratories have limited resources for biological evaluation, leaving their previously isolated or synthesized compounds largely or completely untested. To address this issue, the Canvass library of natural products was assembled (https://tripod.nih.gov/canvass), in collaboration with academic and industry researchers, for quantitative high-throughput screening (qHTS) across a diverse set of cell-based and biochemical assays. The pure (>85% purity by liquid chromatography/mass spectrometry [LC/MS]) Canvass library of 346 natural products were submitted by 45 academic laboratories and companies around the world. We collected pure natural products to circumvent deconvolution and structure elucidation due to time and resource limitations. The library was formatted into 1536-well plates and evaluated in 50 qHTS (in an 11-pnt concentration series) bioassays with broad scope of disease-relevant mechanisms. The resulting data set from 50 different assays was then systematically analyzed to identify overall trends and specific natural products with interesting biological activities. Reported herein are the results of each individual qHTS and their corresponding assay protocol. National Center for Advancing Translational Sciences (NCATS), Rockville, MD National Institute of Health (NIH), Bethesda, Maryland
Cancer Cell Toxicity protocol for cell lines COV-362, OV-KATE, OV-SAHO, UWB1.289, UWB1.289-WTBRCA1, HEK-293, HPAF-II, Panc-1005, SW1088, or U-118MG. 1. In a 1536 well, white solid bottom tissue culture plates (Corning 7494), corresponding cells (COV-362, OV-KATE, OV-SAHO, UWB1.289, UWB1.289-WTBRCA1, HEK-293, HPAF-II, Panc-1005, SW1088, or U-118MG) were dispensed in each well at a final concentration of 1000 cells / well (6uL volume) using the Multidrop Combi (Thermo Fisher Scientific) dispenser. 2. The plates were incubated for 4 hours at 37 degrees C/5% CO2/95% Rh. 3. Compounds were pin transferred (~23nL volume) via Wako Pin-tool (Wako Automation, Richmond VA) equipped with a 1536 pin head. The assay plates were treated with compounds in an 11-pnt concentration series with a final concentration range of […] to 85uM. 4. Bortezomib was used as a single dose control (0.5mM column 4, rows 1 - 32) at a final concentration of 1.9uM and as a 16pnt titration (1mM; 1:2 dilution; 16-points; n = 2; column 3, rows 1 - 32) with final concentration range of 0.1nM - 3.8uM. 5. The assay plates were incubated for 72 hours at 37 degrees C/5% CO2/95% Rh. 6. 3uL CellTiter-Glo detection reagent was then added to the plates (columns 2 - 48, rows 1 - 32) and incubated at room temperature for additional 15min. 7. Luminescence signal was acquired via the ViewLux plate reader (PerkinElmer) using a clear filter, 2 second exposure and 2x binning settings.
In general terms: Quantitative high-throughput screening tests each substance at several concentrations.
With `COC(=O)[C@@]12Oc3cccc(O)c3C(O)=C1C(=O)C[C@H](C)[C@H]2O`, the Potency entry was “inactive”.
Still for that read-out and setting: the result for `CN1CC[C@@]2([C@@]34CCN(C)[C@@H]3Nc3ccccc34)c3ccccc3N[C@@H]12` reads “inactive”.
On to `CN1CC[C@@]23c4ccccc4N[C@@H]1[C@@]21CCN(C)[C@@H]3Nc2ccccc21`, for which the Potency entry is “inactive”.
On the same count and under the same terms, the result for `O=C1CC(c2ccc(O)cc2)Oc2ccccc21` (stereo not given) reads “inactive”; that for `O=Cc1ccc2n1C[C@]1(C[C@H](O)[C@@H](CO)O1)OC2`, “inactive”; that for `C/C=C/[C@H]1[C@H]2C(=O)c3c(O)c(C)c(O)c(C)c3[C@]1(C(=O)O)C(=O)C=C2C`, “inactive”.
The same measure, in the same setting: the result for `CCC(=O)CCCCC[C@@H]1NC(=O)[C@H]2CCCCN2C(=O)[C@H](C(C)C)NC(=O)[C@H](Cc2cn(OC)c3ccccc23)NC1=O` reads 4.21 µM (active); that for `CC1(C)CC[C@]2(CO)CC[C@]3(C)C(=CCC4[C@@]5(C)CC[C@H](O)C(C)(C)C5CC[C@]43C)C2C1` (stereo not given in full), “inactive”; that for `CO[C@H]1[C@@H](OC(=O)/C(C)=C\[C@@H]2O[C@@H]2[C@H]2O[C@H]2C)[C@H](O)[C@H](OCC23C[C@@H]4[C@H](C)CC[C@H]4C4(C=O)CC2C=C(C(C)C)C34C(=O)O)O[C@@H]1C` (stereo not given in full), “inactive”.
As to `COc1ccc([C@@H]2CC(=O)c3c(cc(O)c(C/C=C(\C)CCC=C(C)C)c3O)O2)cc1`, the activity change, negative = cytotoxicity was -16.1% [at 7.64 µM] (inactive).
Consider `COc1cc2oc3ccccc3c(=O)c2cc1OC`, for which the Potency entry was “inactive”.
The same measure, in the same setting: the result for `C[C@@]12CCC[C@@](C)(C(=O)O)[C@H]1CC[C@@]13C[C@@H](CC[C@H]12)[C@](C)(O)C3` reads “inactive”; that for `C/C(=C\[C@@H](C)CC/C=C/CC/C=C/C(=O)O)[C@@H](O)[C@H](C)C(=O)CCCC1CC(=O)NC(=O)C1`, “inactive”; that for `CC(C)=CCCC(C)(O)[C@H]1CC=C(C)C(O)C1` (stereo not given in full), “inactive”.
Still for that read-out and setting: the result for `CC[C@H](O)CCCCC[C@@H]1NC(=O)[C@H]2CCCCN2C(=O)[C@H]([C@H](C)CC)NC(=O)[C@H](Cc2cn(OC)c3ccccc23)NC1=O` reads 18.8 µM (active); that for `COc1cc(/C=C/C(=O)OC[C@@H](Cc2ccc(O)c(OC)c2)[C@@H](COC(=O)/C=C/c2ccc(O)c(OC)c2)Cc2ccc(O)c(OC)c2)ccc1O`, 9.43 µM (active).
Still for that read-out and setting: next, `C=C[C@]1(C)CC[C@@H]([C@H](C)C(=O)CC=C(C)C)O1`: “inactive”; `O=c1cc(-c2ccc(O)cc2)oc2cc(O)c([C@@H]3OC(CO)[C@H](O)[C@@H](O)[C@H]3O)c(O)c12` (stereo not given in full): “inactive”.
For `CC[C@H](C)[C@H]1NC(=O)[C@@H](NC(=O)C(C)C)[C@@H](C)OC(=O)[C@H](COC(=O)CNC(C)=O)NC(=O)[C@@H]([C@@H](C)O)NC(=O)[C@H](Cc2ccccc2)N(C)C(=O)[C@H](c2ccc(OC)cc2)NC1=O` (Isobutyryl-T[d(aIle)][Phg(4-OMe)][NMeF][d(aThr)]S([Gly-Ac]); ester 1-C), the Potency result is “inactive”.
Take `COC1C(C)OC(OCC23C[C@@H]4[C@H](C)CC[C@H]4C4(C=O)CC2C=C(C(C)C)C34C(=O)O)[C@@H](O)[C@H]1O` (stereo not given in full): the Potency entry was “inactive”.
Still for that read-out and setting: next, `CC(CCC[C@]1(C)C(=O)C=C[C@@]23C[C@]4(C)O[C@@H](C[C@@H]4[C@H]2O)C31)C(=O)O` (stereo not given in full): “inactive”; `O=C1CC2OCC=C3CN4C5CC3C2[C@@H]2N1c1ccccc1[C@]52C[C@@H]4C1=C[C@H]2C3CC4N(CC[C@@]45c4ccccc4N(C1=O)[C@@H]25)C/C3=C/CO` (stereo not given in full): 16.8 µM (active); `COC12OC1(C13OC1(OC)C(=O)c1cc4cc(C)oc(=O)c4c(O)c1C3O)C(O)c1c(cc3cc(C)oc(=O)c3c1O)C2=O` (stereo not given): “inactive”.
`Cc1cc(O)cc2c1C(=O)c1c(O)cc(O)cc1C2=O`: the Potency entry was “inactive”.
On the same count and under the same terms, the result for `COc1ccc([C@@H]2c3cc4c(cc3C(=O)C(C)C2C)OCO4)cc1OC` (stereo not given in full) reads “inactive”; that for `CN1C(=O)C(=O)N2C(=C[C@]3(c4c[nH]c5ccccc45)c4ccccc4N[C@H]23)C1=O`, “inactive”; that for `CC(C)=CCC[C@]1(C)[C@H]2CC(=O)[C@@]3(CO3)[C@@H]1C2`, “inactive”.
Turning to `O=C(OC[C@H]1O[C@@H](OC(=O)c2cc(O)c(O)c(O)c2)[C@H](OC(=O)c2cc(O)c(O)c(O)c2)[C@@H](OC(=O)c2cc(O)c(O)c(O)c2)[C@@H]1OC(=O)c1cc(O)c(O)c(O)c1)c1cc(O)c(O)c(O)c1`, the Potency was 8.41 µM (active).
`C/C1=C/[C@@H](C)[C@H](O)[C@@H](O)/C=C/CC/C=C/C(=O)O[C@@H]1[C@H](C)C(=O)CCCC1CC(=O)NC(=O)C1`: the Potency result was “inactive”.
Turning to `COc1ccc(-c2oc3cc(OC)cc(OC)c3c(=O)c2O)cc1`, the Potency entry was “inactive”.
Still for that read-out and setting: the result for `CC[C@@H]1C[C@@]2(CC)OC(=O)[C@@]3(CC)[C@H](CC)[C@@H]1[C@@H]23` reads “inactive”.
On to `C[C@H]1C=C[C@H]2CCCC[C@@H]2[C@H]1C(=O)[C@H]1CC2=C(C(=O)O)CCN2C1=O`, for which the Potency result was “inactive”.
Same read-out and setting: next, `COC(=O)c1cc2cc3c(c(O)c2c(=O)o1)OC1(CC3)CC2=C(O1)C(=O)c1c(O)c(OC)cc(OC)c1C2=O` (stereo not given): 21.1 µM (active).
For the molecule `CC[C@@H](C)[C@H]1NC(=O)C(CC(C)C)NC(=O)[C@@H](CC(C)C)NC(=O)[C@H](Cc2c[nH]c3ccccc23)NC(=O)CNC(=O)[C@@H](CC(N)=O)NC1=O` (stereo partly drawn) (cyclo(GW[dL][ξL][dI][dN])), the Potency entry was “inactive”.
For `C=CC(C)(C)C(=O)[C@@H](C)[C@@H]1CC[C@@](C)(C=C)O1`, the Potency entry was “inactive”.
Same read-out and setting: the result for `C/C(=C\[C@H](C)C(=O)CCCC1CC(=O)NC(=O)C1)[C@@H]1OC(=O)/C=C/CC/C=C/[C@H](O)[C@@H](O)[C@@H]1C` reads 0.668 µM (active); that for `C/C=C/c1cc2c(c(=O)o1)C(=O)[C@@H](O)[C@H](C)O2`, 13.3 µM (active); that for `C/C=C(/C)c1c(Cl)c(O)c(C)c2c1Oc1c(Cl)c(O)c(Cl)c(C)c1C(=O)O2`, “inactive”.
Still for that read-out and setting: next, `C[C@@]12CCC[C@@](C)(C(=O)OP(=O)(O)OC[C@H]3O[C@@H](n4cnc5c(N)ncnc54)[C@H](O)[C@@H]3O)[C@H]1C[C@@H](O)[C@@]13C[C@@H](CC[C@@H]21)[C@](C)(O)C3`: “inactive”.
With `COC(=O)[C@]1([C@H]2CCC(=O)O2)CC(=O)c2c(O)cc(C)cc2O1`, the Potency entry was “inactive”.

For the origin of these results see PubChem BioAssay (NCATS).
